Measured values: the supplement of paper PMC7765376
Counter-ions that a name gives are not always drawn. The full ranking holds about 1,500 compounds; the median of “Excess HSA synergy score (sum over dose matrix of excess over highest single agent)” is about 43, and the lowest 2% start at about -900. What follows is part of a selection rich in the lowest values, with near analogues and random picks from the rest.

Test system: PEO-1
Assay: Excess HSA synergy score (sum over dose matrix of excess over highest single agent) (score (summed % response)); higher = less synergy / more antagonism (negative = synergy)
Conditions: 72 h, read-out: viability/apoptosis luminescence (CellTiter-Glo or Caspase3-Glo / not stated per table)
[1] = matrix design: 6x6, 5-fold dilutions (primary screen)
[2] = matrix design: 10x10, 9-step dilutions (confirmatory)

Row | SMILES | Excess HSA synergy score [1] | Excess HSA synergy score [2]
1 | Cn1cc(-c2ccc3nnc(Sc4ccc5ncccc5c4)n3n2)cn1 + CC[C@H](NC(=O)[C@H](C)NC)C(=O)N1C[C@@H](O)C[C@H]1Cc1c(-c2[nH]c3cc(F)ccc3c2C[C@@H]2C[C@H](O)CN2C(=O)[C@H](CC)NC(=O)[C@H](C)NC)[nH]c2cc(F)ccc12 [Birinapant] | 117 | 
2 | Nc1ccc(-c2ccc3ncc4ccc(=O)n(-c5cccc(C(F)(F)F)c5)c4c3c2)cn1 [Torin-2] + CC[C@H](NC(=O)[C@H](C)NC)C(=O)N1C[C@@H](O)C[C@H]1Cc1c(-c2[nH]c3cc(F)ccc3c2C[C@@H]2C[C@H](O)CN2C(=O)[C@H](CC)NC(=O)[C@H](C)NC)[nH]c2cc(F)ccc12 [Birinapant] | -80.4 | -999
3 | C=C1CC[C@@H]2[C@](C)(CO)[C@H](O)CC[C@@]2(C)[C@@H]1C/C=C1/C(=O)OC[C@H]1O [Andrographolide] + CC[C@H](NC(=O)[C@H](C)NC)C(=O)N1C[C@@H](O)C[C@H]1Cc1c(-c2[nH]c3cc(F)ccc3c2C[C@@H]2C[C@H](O)CN2C(=O)[C@H](CC)NC(=O)[C@H](C)NC)[nH]c2cc(F)ccc12 [Birinapant] | 12.7 | 
4 | CCOC(=O)[C@@H](N)CCC(=O)N[C@@H](CSCc1ccccc1)C(=O)N[C@@H](C(=O)OCC)c1ccccc1 [Ezatiostat] + CC[C@H](NC(=O)[C@H](C)NC)C(=O)N1C[C@@H](O)C[C@H]1Cc1c(-c2[nH]c3cc(F)ccc3c2C[C@@H]2C[C@H](O)CN2C(=O)[C@H](CC)NC(=O)[C@H](C)NC)[nH]c2cc(F)ccc12 [Birinapant] | 49.2 | 
5 | COc1cccc2c1C(=O)c1c(O)c3c(c(O)c1C2=O)C[C@@](O)(C(=O)CO)C[C@@H]3O[C@H]1C[C@H](N)[C@H](O[C@@H]2CCCCO2)[C@H](C)O1 [Pirarubicin] + CC[C@H](NC(=O)[C@H](C)NC)C(=O)N1C[C@@H](O)C[C@H]1Cc1c(-c2[nH]c3cc(F)ccc3c2C[C@@H]2C[C@H](O)CN2C(=O)[C@H](CC)NC(=O)[C@H](C)NC)[nH]c2cc(F)ccc12 [Birinapant] | -150 | 
6 | CCCS(=O)(=O)Nc1ccc(F)c(C(=O)c2c[nH]c3ncc(Cl)cc23)c1F + CC[C@H](NC(=O)[C@H](C)NC)C(=O)N1C[C@@H](O)C[C@H]1Cc1c(-c2[nH]c3cc(F)ccc3c2C[C@@H]2C[C@H](O)CN2C(=O)[C@H](CC)NC(=O)[C@H](C)NC)[nH]c2cc(F)ccc12 [Birinapant] | -164 | 
7 | CCC(=O)N1CCN(c2ccc(-n3c(=O)ccc4cnc5ccc(-c6cnc7ccccc7c6)cc5c43)cc2C(F)(F)F)CC1 [Torin-1] + CC[C@H](NC(=O)[C@H](C)NC)C(=O)N1C[C@@H](O)C[C@H]1Cc1c(-c2[nH]c3cc(F)ccc3c2C[C@@H]2C[C@H](O)CN2C(=O)[C@H](CC)NC(=O)[C@H](C)NC)[nH]c2cc(F)ccc12 [Birinapant] | -195 | 
8 | c1cc(-c2sc(-c3ccncc3)c(-c3ccncc3)c2-c2ccncc2)ccn1 + CC[C@H](NC(=O)[C@H](C)NC)C(=O)N1C[C@@H](O)C[C@H]1Cc1c(-c2[nH]c3cc(F)ccc3c2C[C@@H]2C[C@H](O)CN2C(=O)[C@H](CC)NC(=O)[C@H](C)NC)[nH]c2cc(F)ccc12 [Birinapant] | 153 | 
9 | COc1cc(OC)cc(-c2ccc3ncc4ccc(=O)n(-c5ccc(N6CCNCC6)c(C(F)(F)F)c5)c4c3c2)c1 + CC[C@H](NC(=O)[C@H](C)NC)C(=O)N1C[C@@H](O)C[C@H]1Cc1c(-c2[nH]c3cc(F)ccc3c2C[C@@H]2C[C@H](O)CN2C(=O)[C@H](CC)NC(=O)[C@H](C)NC)[nH]c2cc(F)ccc12 [Birinapant] | 160 | 
10 | Cc1nc(Nc2ncc(C(=O)Nc3c(C)cccc3Cl)s2)cc(N2CCN(CCO)CC2)n1 [Dasatinib] + CC[C@H](NC(=O)[C@H](C)NC)C(=O)N1C[C@@H](O)C[C@H]1Cc1c(-c2[nH]c3cc(F)ccc3c2C[C@@H]2C[C@H](O)CN2C(=O)[C@H](CC)NC(=O)[C@H](C)NC)[nH]c2cc(F)ccc12 [Birinapant] | -329 | -1400
11 | CNc1nccc(-c2cccnc2Oc2cc(C(=O)Nc3cccc(C(F)(F)F)c3)ccc2C)n1 + CC[C@H](NC(=O)[C@H](C)NC)C(=O)N1C[C@@H](O)C[C@H]1Cc1c(-c2[nH]c3cc(F)ccc3c2C[C@@H]2C[C@H](O)CN2C(=O)[C@H](CC)NC(=O)[C@H](C)NC)[nH]c2cc(F)ccc12 [Birinapant] | 73.8 | 
12 | COc1ccc(OC)c(-c2nnc3ccc(-c4ccc(OC)c(O[C@@H]5CCOC5)c4)nn23)c1 + CC[C@H](NC(=O)[C@H](C)NC)C(=O)N1C[C@@H](O)C[C@H]1Cc1c(-c2[nH]c3cc(F)ccc3c2C[C@@H]2C[C@H](O)CN2C(=O)[C@H](CC)NC(=O)[C@H](C)NC)[nH]c2cc(F)ccc12 [Birinapant] | -150 | 
13 | CN1CCCN(C(=O)c2cccc(-c3ccc(/C=C4/C(=O)Nc5ccc(Cl)cc54)o3)c2)CC1 + CC[C@H](NC(=O)[C@H](C)NC)C(=O)N1C[C@@H](O)C[C@H]1Cc1c(-c2[nH]c3cc(F)ccc3c2C[C@@H]2C[C@H](O)CN2C(=O)[C@H](CC)NC(=O)[C@H](C)NC)[nH]c2cc(F)ccc12 [Birinapant] | 92.9 | -1060
14 | CC(=O)[C@]1(O)Cc2c(O)c3c(c(O)c2[C@@H](O[C@H]2C[C@H](N)[C@H](O)[C@H](C)O2)C1)C(=O)c1ccccc1C3=O [Idarubicin hydrochloride] + CC[C@H](NC(=O)[C@H](C)NC)C(=O)N1C[C@@H](O)C[C@H]1Cc1c(-c2[nH]c3cc(F)ccc3c2C[C@@H]2C[C@H](O)CN2C(=O)[C@H](CC)NC(=O)[C@H](C)NC)[nH]c2cc(F)ccc12 [Birinapant] | -126 | -1080
15 | CO[C@@H]1[C@H](N(C)C(=O)c2ccccc2)C[C@H]2O[C@]1(C)n1c3ccccc3c3c4c(c5c6ccccc6n2c5c31)C(=O)NC4=O [Stauprimide] + CC[C@H](NC(=O)[C@H](C)NC)C(=O)N1C[C@@H](O)C[C@H]1Cc1c(-c2[nH]c3cc(F)ccc3c2C[C@@H]2C[C@H](O)CN2C(=O)[C@H](CC)NC(=O)[C@H](C)NC)[nH]c2cc(F)ccc12 [Birinapant] | 168 | 
16 | COc1cccc2c1C(=O)c1c(O)c3c(c(O)c1C2=O)C[C@@](O)(C(C)=O)C[C@@H]3O[C@H]1C[C@H](N)[C@H](O)[C@H](C)O1 [Daunorubicin] + CC[C@H](NC(=O)[C@H](C)NC)C(=O)N1C[C@@H](O)C[C@H]1Cc1c(-c2[nH]c3cc(F)ccc3c2C[C@@H]2C[C@H](O)CN2C(=O)[C@H](CC)NC(=O)[C@H](C)NC)[nH]c2cc(F)ccc12 [Birinapant] | -171 | 
17 | COc1cc(-c2nn([C@H]3CC[C@H](N4CCN(C(C)=O)CC4)CC3)c3ncnc(N)c23)ccc1NC(=O)c1cc2ccccc2n1C + CC[C@H](NC(=O)[C@H](C)NC)C(=O)N1C[C@@H](O)C[C@H]1Cc1c(-c2[nH]c3cc(F)ccc3c2C[C@@H]2C[C@H](O)CN2C(=O)[C@H](CC)NC(=O)[C@H](C)NC)[nH]c2cc(F)ccc12 [Birinapant] | 112 | 
18 | Cc1[nH]c(/C=C2\C(=O)Nc3ccc(S(=O)(=O)N(C)c4cccc(Cl)c4)cc32)c(C)c1C(=O)N1CCN(C)CC1 + CC[C@H](NC(=O)[C@H](C)NC)C(=O)N1C[C@@H](O)C[C@H]1Cc1c(-c2[nH]c3cc(F)ccc3c2C[C@@H]2C[C@H](O)CN2C(=O)[C@H](CC)NC(=O)[C@H](C)NC)[nH]c2cc(F)ccc12 [Birinapant] | -71.9 | 
19 | Cc1cc(Nc2cc(N3CCN(C)CC3)nc(Sc3ccc(NC(=O)C4CC4)cc3)n2)n[nH]1 [Tozasertib] + CC[C@H](NC(=O)[C@H](C)NC)C(=O)N1C[C@@H](O)C[C@H]1Cc1c(-c2[nH]c3cc(F)ccc3c2C[C@@H]2C[C@H](O)CN2C(=O)[C@H](CC)NC(=O)[C@H](C)NC)[nH]c2cc(F)ccc12 [Birinapant] | -170 | 
20 | O=c1cc(-c2ccccc2)oc2cc(O)cc(O)c12 [5,7-Dihydroxyflavone] + CC[C@H](NC(=O)[C@H](C)NC)C(=O)N1C[C@@H](O)C[C@H]1Cc1c(-c2[nH]c3cc(F)ccc3c2C[C@@H]2C[C@H](O)CN2C(=O)[C@H](CC)NC(=O)[C@H](C)NC)[nH]c2cc(F)ccc12 [Birinapant] | -131 | 
21 | CN1CCC(COc2cnc(-c3cccc(Cn4nc(-c5cccc(C#N)c5)ccc4=O)c3)nc2)CC1 + CC[C@H](NC(=O)[C@H](C)NC)C(=O)N1C[C@@H](O)C[C@H]1Cc1c(-c2[nH]c3cc(F)ccc3c2C[C@@H]2C[C@H](O)CN2C(=O)[C@H](CC)NC(=O)[C@H](C)NC)[nH]c2cc(F)ccc12 [Birinapant] | 19.6 | 
22 | NC(=O)c1cccc(-c2cccc(OC(=O)NC3CCCCC3)c2)c1 + CC[C@H](NC(=O)[C@H](C)NC)C(=O)N1C[C@@H](O)C[C@H]1Cc1c(-c2[nH]c3cc(F)ccc3c2C[C@@H]2C[C@H](O)CN2C(=O)[C@H](CC)NC(=O)[C@H](C)NC)[nH]c2cc(F)ccc12 [Birinapant] | 46.3 | 
23 | C=CC(=O)Nc1cccc(Sc2nc(Nc3ccc(N4CCN(C)CC4)cc3)ncc2Cl)c1 + CC[C@H](NC(=O)[C@H](C)NC)C(=O)N1C[C@@H](O)C[C@H]1Cc1c(-c2[nH]c3cc(F)ccc3c2C[C@@H]2C[C@H](O)CN2C(=O)[C@H](CC)NC(=O)[C@H](C)NC)[nH]c2cc(F)ccc12 [Birinapant] | 73.6 | 
24 | Cc1[nH]c(/C=C2\C(=O)Nc3ccc(S(=O)(=O)Cc4c(Cl)cccc4Cl)cc32)c(C)c1C(=O)N1CCC[C@@H]1CN1CCCC1 + CC[C@H](NC(=O)[C@H](C)NC)C(=O)N1C[C@@H](O)C[C@H]1Cc1c(-c2[nH]c3cc(F)ccc3c2C[C@@H]2C[C@H](O)CN2C(=O)[C@H](CC)NC(=O)[C@H](C)NC)[nH]c2cc(F)ccc12 [Birinapant] | -132 | 
